Source: PubChem
The entries come from a sample that favours hits as a whole.
ID4 SMM = ID4 (human) binding; P47928; small molecule microarray, Flag-ID4 binding, fluorescence F/B; calls only; 31,000 tested, 1.2% active; call rule not given here;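 also: a binder raises fluorescence above local background on the spot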
Target sequence (P47928 whole entry, looked up): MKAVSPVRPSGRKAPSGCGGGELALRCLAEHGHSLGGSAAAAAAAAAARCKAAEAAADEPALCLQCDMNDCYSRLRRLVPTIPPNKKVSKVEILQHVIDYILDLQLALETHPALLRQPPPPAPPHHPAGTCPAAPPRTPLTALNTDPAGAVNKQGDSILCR
Of the large screens only hits and unclear results are named; the others gave an inactive call.

CCOC(=O)c1c(NC(=O)C(C)n2nc([N+](=O)[O-])c(Br)c2C)sc2c1CCC2 (stereo not given)	none
C[C@H]1CC(O)C23COC(=O)[C@@H]2CCC[C@@H]3[C@@]12C[C@@H](c1ccoc1)OC2=O (stereo not given in full)	none
CNC[C@H]1Oc2ccc(NC(=O)CCN3CCOCC3)cc2CC(=O)N([C@@H](C)CO)C[C@@H]1C	ID4 SMM active
CC(C)NC(=O)N(C)C[C@H]1Oc2cc(C3=CCCC3)ccc2S(=O)(=O)N([C@H](C)CO)C[C@H]1C	none
COc1cc(-c2nc3sc4c(c3c(=O)[nH]2)CCCC4)cc(Br)c1OCC(=O)O	ID4 SMM active
C[C@@H]1CN([C@H](C)CO)C(=O)Cc2cc(NC(=O)Cc3ccccc3)ccc2O[C@H]1CN(C)C(=O)Nc1ccc2c(c1)OCO2	none
CNC[C@H]1Oc2ccc(NC(=O)Nc3ccccc3)cc2CC(=O)N([C@@H](C)CO)C[C@@H]1C	none
COc1ccc(CN(C)C[C@@H]2Oc3ccc(NC(=O)Cc4cn(C)c5ccccc45)cc3CC(=O)N([C@@H](C)CO)C[C@H]2C)cc1	ID4 SMM active
CNC[C@H]1Oc2ccc(NC(=O)c3ccncc3)cc2CC(=O)N([C@H](C)CO)C[C@@H]1C	none
O=C(O)CCc1ccc(-c2ccccc2)n1-c1ccc([N+](=O)[O-])cc1	none
CNC[C@@H]1Oc2ccc(NC(=O)CCN3CCOCC3)cc2CC(=O)N([C@@H](C)CO)C[C@@H]1C	none
CSc1ccccc1NC(=O)C(C)NS(=O)(=O)c1ccc(C)cc1 (stereo not given)	none
COc1cc(OC)cc(C(=O)Nc2ccc(S(=O)(=O)Nc3nc(C)cc(C)n3)cc2)c1	none
COc1ccc(CN(C)C[C@@H]2Oc3ccc(NC(=O)Nc4ccc5c(c4)OCO5)cc3CC(=O)N([C@@H](C)CO)C[C@H]2C)cc1	ID4 SMM active
COc1cccc(NC(=O)CC2C(=O)NC3CCCCC3N2C(=O)c2ccccc2)c1 (stereo not given)	ID4 SMM active
C[C@@H]1CN([C@@H](C)CO)C(=O)Cc2cc(NC(=O)Cc3cn(C)c4ccccc34)ccc2O[C@H]1CN(C)CC1CC1	none
CNC[C@@H]1Oc2ccc(NC(=O)Cc3cn(C)c4ccccc34)cc2CC(=O)N([C@@H](C)CO)C[C@H]1C	ID4 SMM active
COc1cccc(N2C(=O)C(CC(=O)Nc3ccc(F)cc3)N(C3CCCCC3)C2=O)c1 (stereo not given)	none
Cc1ccc(S(=O)(=O)NC(C)C(=O)Nc2ccc(Oc3ccccc3)cc2)cc1 (stereo not given)	none
CNC[C@@H]1Oc2ccc(NC(=O)CCN3CCOCC3)cc2CC(=O)N([C@H](C)CO)C[C@H]1C	none
CC(=O)c1cccc(NC(=O)CSc2nc(-c3ccccc3)c(-c3ccccc3)o2)c1	none
CNC[C@@H]1Oc2ccc(NC(=O)c3ccncc3)cc2CC(=O)N([C@@H](C)CO)C[C@H]1C	ID4 SMM active
C[C@H]1CN([C@@H](C)CO)C(=O)Cc2cc(NC(=O)Cc3ccccc3)ccc2O[C@@H]1CN(C)C(=O)Nc1ccc2c(c1)OCO2	none
Cc1ccc(-c2csc3nnc(SCC(=O)c4ccc(Cl)c(Cl)c4)n23)cc1	none
COc1ccc(-c2nc3cc(C(C)C)ccc3o2)cc1NC(=O)COc1ccccc1C	none
CC(=O)NC(Cc1c[nH]c2cc(Cl)ccc12)C(=O)O (stereo not given)	none
CNC[C@H]1Oc2ccc(NC(=O)Nc3ccccc3)cc2CC(=O)N([C@H](C)CO)C[C@@H]1C	none
C=C(C(=O)O)C1CCC2(C)CCC(O)C2(C(C)=O)C1 (stereo not given)	none
COc1ccc(CN(C)C[C@H]2Oc3ccc(NC(=O)Cc4cn(C)c5ccccc45)cc3CC(=O)N([C@@H](C)CO)C[C@@H]2C)cc1	none
COC(=O)c1cn(CCCNC(=O)[C@H](Cc2ccccc2)NS(=O)(=O)c2ccc(C)cc2)nn1	ID4 SMM active
COc1ccc(CN(C)C[C@@H]2Oc3ccc(NC(=O)Nc4ccc(OC)cc4)cc3CC(=O)N([C@@H](C)CO)C[C@H]2C)cc1	none
CC1(C)CC[C@]2(C(=O)O[C@@H]3O[C@H](CO)[C@@H](O)[C@H](O)[C@H]3O)CC[C@]3(C)C(=CCC4[C@@]5(C)C[C@@H](O)[C@H](O)[C@@](C)(COC(=O)c6cc(O)c(O)c(O)c6)C5[C@H](O)C[C@]43C)[C@@H]2C1 (stereo not given in full)	none
C[C@@H]1CN([C@@H](C)CO)S(=O)(=O)c2ccc(C3=CCCC3)cc2O[C@H]1CN(C)C(=O)Nc1ccc2c(c1)OCO2	ID4 SMM active
Cc1ccccc1NC(=O)COc1ccc(-c2nc3sc4c(c3c(=O)[nH]2)CCCC4)cc1	none
COc1ccc(CN(C)C[C@H]2Oc3ccc(NC(=O)Cc4cn(C)c5ccccc45)cc3CC(=O)N([C@@H](C)CO)C[C@H]2C)cc1	none
COc1ccc(-c2csc(N3N=C(C)C(C(c4ccc(Cl)cc4)C(C#N)C(N)=O)C3=O)n2)cc1 (stereo not given)	none
CCc1ccc(N2C(=S)N(C(=O)c3cccs3)C3CC2(C)Oc2ccccc23)cc1 (stereo not given)	none
N#Cc1c(NC(=O)CN2CCN(Cc3ccccc3)CC2)sc2c1CCCC2	none
COc1cccc(NC(=O)Cn2cnc3ccccc3c2=O)c1	none
O=C(O)CCCCCCC(=O)Nc1ccc(C2CC(CSc3nc(-c4ccccc4)c(-c4ccccc4)o3)OC(c3ccccc3)O2)cc1 (stereo not given)	ID4 SMM active
CN(C)C(=O)CSc1nc2sc3c(c2c(=O)[nH]1)CCCC3	none
N#Cc1ccc(NC(=O)CSc2ccc([N+](=O)[O-])cn2)cc1	none
COc1ccc2c(c1)cc(C)c1nnc(SCC(=O)Nc3cccc(C(C)=O)c3)n12	none
C[C@H](CO)N1C[C@H](C)[C@@H](CN(C)C(=O)Nc2ccc3c(c2)OCO3)Oc2ccc(NC(=O)Cc3ccccc3)cc2CC1=O	ID4 SMM active
O=C(CSc1ncccn1)Nc1ccc(Cl)cc1Cl	none
Cc1cccc(NC(=O)CSc2nc3ncnc(N)c3[nH]2)c1	none
O=C(CCSc1nnc(-c2ccccc2)o1)Nc1ccc(F)cc1	none
Cc1cc(C)nc(NS(=O)(=O)c2ccc(NC(=O)c3ccc(C(=O)c4ccccc4)cc3)cc2)n1	ID4 SMM active
CC(C)(C)C1CCc2c(sc3ncn(CC(=O)NCc4ccco4)c(=O)c23)C1 (stereo not given)	none
O=C(Nc1ccc(Cl)cc1Cl)NC(Cc1ccc(O)cc1)C(=O)O (stereo not given)	ID4 SMM active
O=C1c2ccccc2C2CC(c3cc(Cl)ccc3Cl)=NN12 (stereo not given)	none
COc1ccc(CN(C)C[C@@H]2Oc3ccc(NC(=O)Nc4ccc(OC)cc4)cc3CC(=O)N([C@H](C)CO)C[C@@H]2C)cc1	none
Cc1ccc(-c2cc(C(=O)NCc3cccnc3)c3cc(Br)ccc3n2)cc1	none
Cc1nnc(SCc2cc(=O)[nH]c(Nc3nc(C)c4cccc(C)c4n3)n2)s1	none
O=C(CC1(O)C(=O)Nc2ccc(I)cc21)c1ccccn1 (stereo not given)	none
Cc1cc(C)nc(NS(=O)(=O)c2ccc(NC(=O)c3ccc(-c4ccccc4)cc3)cc2)n1	none
COc1ccc(CN2C(=O)C(O)(CC(=O)c3cccnc3)c3ccccc32)cc1OC (stereo not given)	none
C[C@@H]1CN([C@@H](C)CO)S(=O)(=O)c2ccc(C3=CCCC3)cc2O[C@@H]1CN(C)C(=O)Nc1ccc2c(c1)OCO2	none
CNC[C@H]1Oc2ccc(NC(=O)Cc3cn(C)c4ccccc34)cc2CC(=O)N([C@@H](C)CO)C[C@@H]1C	none
